# Experimental data published in the supplement of paper PMC10105736.
# Values without a mark were called inactive.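 The calls were made as follows: active = MAPPIT score above the 99th percentile of random reference set scores in the same batch; inactive = at or below it.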
# B1: Pka-R2 (protein)
# chain: MSSDSSRRIQVPEELKEVLLQFSISFLVEQPPDVIDYAVEYFTKLQSERPSVSHTDQSTDDQLSVNSQDADAEPPVMASSRRKSVFAEAYDPEADDDDDGATAVFPKTDEQRARLVESVKNVLLFRSLEKEQMNQVLDAMFERKVQPGDFIIRQGDDGDNFYVIESGVYKVYINDKHINTYNHTGLFGELALLYNMPRAATVQAETSGLLWAMDRQTFRRILLKSAFRKRKMYEELLNSVPMLKALQNYERMNLADALVSKSYDNGERIIKQGDAADGMYFIEEGTVSVRMDQDDAEVEISQLGKGQYFGELALVTHRPRAASVYATGGVVKLAFLDVKAFERLLGPCMDIMKRNIDDYESQLVKIFGSKNNITDTR
# B2: Adi1 (protein)
# chain: MVQVWYMDTEETDQRLEHHRNPPAYLELDDLYQKTGVEYFKINADEYQSDNTLTELRAKRGYTYDDEITCSEKCLPDYANKLKAFFTEHLHTDEEIRLILEGSGYFDVRDNEDNWLRIKVVKGDLIIIPAGIYHRFTLDTNNFIRTRRYFVGEPVWAPHNRPADEMDCRKSYIKHQSENFVQFNKV
# B3: CG32486 (protein)
# chain: MSVESSSSAVQQPPSSSNLPLLGDNQAVATTSSASSASSSSTSSSSSSVGGGNVVGVPLDTQGSGEPPAKKQLLDGGGGGATSSSGSSLLSSAAAASGMHEKLAHRISNALCCAVCLDLPKTAMYQCQMGHLMCAACFTHLLADGRLRDQIATCPNCRVEISKSTASRNLAVEKAASELPSECQFCNKEFPYKSLERHEQHECQERPTKCKYHRIGCQWRGPYHETNEHERNCLHPQKSGYEVMAALEAHDDRIKEEKKMFNTLIDLLSYEKIIFNDLQMKPYRTDEYVHKLFYETARFSAFNQQWVVKARINNSQRDPHQSNERTITYQLILKTKTSTPMSIHFFALKGPFSDMKVSTQIYKHEFTETSTESEYYVLPLPDGVGGSGSSECNRMLANKGINFRLLMFLLNK
# B4: CG11899 (protein)
# chain: MVINFAAGPAKLPEEVLKEVQENLVNCNGSGISVMEMSHRSSNYAKIHDATISDLRELLNVPSNYKILLMQGGGTGQFAAVALNLIGKTGTADYVITGSWSAKAAKEAAQYGTVNAVLPKLAKYTTVPRQETWKLDPNASYVYYCDNETVEGVEFDFVPEVPAGVPLVADMSSNFLSRPFDVSKFGVIYAGAQKNIGPAGTTVIIVRDDLIGKHLKITPSILNFEQMDKNNSLLNTPPTFGIYVMGLVFKWIKRNGGVAGMAKLAAAKSKLIYDTINQSNGFYYCPVDVNVRSRMNVPFRIGSASGDDALEKEFLSKAEAEGMIQLKGHRSVGGIRASLYNAVTLAETQQLANLMLAFYKNNKN
# B5: Pep (protein)
# chain: MVSVKVNGNPQNRLVNNAKVNGNMAFRGNQNRNRNFGGGNNNYGGPMGANRMGGMNMSPWESQNPGGGQFGNNMRQGGGQMNAQAINLANNLLNNLFRNQNPPSLLDLPRGGGGMGNRNQRGGPMVSRGGGAGNRLNNRRGQGGGFQNRGATGSGPKPPPKQGGGGIRKQNAFDRAKKLLAKNANQNKKKEPTPGEKKIESPTKESPYASVPNDMFYCHLCKKHMWDANSFENHIKGRTHLMMREGIEESYRLKANMIRQEAKIAEQLKSIEFDRLKRMGKSKQRQLDYCTMCDLNFHGHISTHRKSEGHLQLKKFLHPKCIECNKEFATRIDYDTHLLSAEHLKKAAENNTKVGERKRQTLPISTEEEETRDLRLPQKRKKKPVKKEGEAADGEAKKEGAGDGEGAEGDEAEGEEAKEGEEAADETKEGDELNESQEEEEVALPVDPEDCILDFNDGDEIPSEVDTRLPKYNWQRAVGPGLISKLECYECSVCSKFFDTEVTAEIHSRTATHHRNFLKFINEKSSDTKIAQKRAAAALEENERKKRKVEEAEAPAAEGAAEETTEGAEGELYDPSEATGDDEDVEMVDDNAEGEGEGEGDEEAEAEVEEDGAGQDNGEEEMEAQEEEGQEGEQEPEPEPAPVQTPAPAEPAPPAKTPAKTPTKAAAPAAVASPAAAATSADASPSPAKKATPARAAAGAKATPQRQRARGRYNRY
# B6: ord (protein)
# chain: MYGETTLNKNHVIKFIKLKINNCLGCDEVEINFSKADNVHIIIYSLVTDMAKDLPAVTPVAQAILLLCSLTYPDSDSLETIPQLKIGKGSVSMSFKVYPVNKEEETEPESESDLDEGPSTSKQALERMVQRAERKAKEASTRNVHSKGIYVNVERRFDMYFALDTVSYYINGGKRQSCPLPEFHAKFFVRPQHSINLLRQLHEKCSGNWLKVIQSDGDGDAFKKFKDPDSPFETFVKLFESNPIKPNDMMGKLAKTCLHVNEAVRLTEREFILEVFNQVRHIFEYITAQEYTVWFLVPCLGDKDQLRSKTLEDFDLTKVRTSIRRAGDTSNIWWDHTDHNIKDILLVAFQLDLATHVNQSVLVISHLETLAEFSTMQYVTAFFMNDFYAKKNTEPKWICHRYLERIIDVALFLGVIVIIEYPSAFTLLQEGRHLIKCFQKENADSSRTSQWEIFEDVVKENESDLEFLKEAVGKVQQNV
# What was measured:
# Test in all cases: MAPPIT interaction score (arbitrary units); higher = stronger binary interaction signal, active = hit call of the paper
# Shmt = conditions: MAPPIT configuration: N-N; pair source set: Curagen_high_conf
# Sfp84E = conditions: pair source set: RRS
# alc = conditions: MAPPIT configuration: N-N; pair source set: Lit-BS-16
# robl62A = conditions: MAPPIT configuration: N-N; pair source set: RRS
# ScpX = conditions: MAPPIT configuration: N-N; pair source set: Curagen_high_conf
# SelR = conditions: MAPPIT configuration: N-N; pair source set: Curagen_high_conf
# Sid = conditions: MAPPIT configuration: N-N; pair source set: Curagen_high_conf
# Xbp1 = conditions: MAPPIT configuration: N-N; pair source set: Curagen_low_conf
# Sce = conditions: MAPPIT configuration: N-C; pair source set: Lit-BM-16
# 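Also: HEK293T cells with Epo stimulation, STAT-responsive firefly luciferase reporter, fold induction versus unstimulated cells divided by the larger fold induction of two negative controls lacking either bait or prey.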
binder,measurement,setting,value
B1,MAPPIT interaction score,Shmt,0.452
B2,MAPPIT interaction score,Sfp84E; MAPPIT configuration: N-C,0.249
same,MAPPIT interaction score,Sfp84E; MAPPIT configuration: N-N,0.123
same,MAPPIT interaction score,alc,0.0614
same,MAPPIT interaction score,robl62A,2.17
B3,MAPPIT interaction score,ScpX,4.53 (active)
B4,MAPPIT interaction score,SelR,0.998
B5,MAPPIT interaction score,Sid,-0.865
same,MAPPIT interaction score,Xbp1,-0.182
B6,MAPPIT interaction score,Sce,2.19
